Tests used:
Conditions in all cases: concentration: 1 μM, replicates: in singlicate; n = 1
HUNK = test system: HUNK
ICK = test system: ICK
IGF1R = test system: IGF1R
IKK-alpha = test system: T1, IKK-alpha
T1 construct: gene CHUK

IKK-beta = test system: T2, IKK-beta
T2 construct: gene IKBKB

IKK-epsilon = test system: T3, IKK-epsilon
T3 construct: gene IKBKE

INSRR = test system: INSRR
INSR = test system: INSR
IRAK1 = test system: IRAK1
IRAK3 = test system: IRAK3
IRAK4 = test system: IRAK4
ITK = test system: ITK
[1] = test system: JAK1(JH1domain-catalytic)
[2] = test system: JAK1(JH2domain-pseudokinase)
[3] = test system: JAK2(JH1domain-catalytic)
[4] = test system: JAK3(JH1domain-catalytic)
JNK1 = test system: T4, JNK1
T4 construct: gene MAPK8

JNK2 = test system: T5, JNK2
T5 construct: gene MAPK9

JNK3 = test system: T6, JNK3
T6 construct: gene MAPK10

KIT-autoinhibited = test system: KIT-autoinhibited
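Note: KINOMEscan kinase panel screen.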

O=C(O)COc1ncnc2cc(-c3ccc4[nH]ncc4c3)sc12
%Inh (HUNK): 18%
%Inh (ICK): 31%
%Inh (IGF1R): 0%
%Inh (IKK-alpha): 28%
%Inh (IKK-beta): 19%
%Inh (IKK-epsilon): 4%
%Inh (INSRR): 19%
%Inh (INSR): 0%
%Inh (IRAK1): 29%
%Inh (IRAK3): 38%
%Inh (IRAK4): 0%
%Inh (ITK): 0%
%Inh [1]: 0%
%Inh [2]: 44%
%Inh [3]: 16%
%Inh [4]: 46%
%Inh (JNK1): 30%
%Inh (JNK2): 21%
%Inh (JNK3): 15%
%Inh (KIT-autoinhibited): 30%

CC(=O)Nc1nc2cnc(Nc3cc(NC(=O)c4cccc(CCC#N)c4)ccc3C)nc2s1
%Inh (HUNK): 0%
%Inh (ICK): 0%
%Inh (IGF1R): 0%
%Inh (IKK-alpha): 10%
%Inh (IKK-beta): 0%
%Inh (IKK-epsilon): 33%
%Inh (INSRR): 0%
%Inh (INSR): 34%
%Inh (IRAK1): 19%
%Inh (IRAK3): 21%
%Inh (IRAK4): 15%
%Inh (ITK): 3%
%Inh [1]: 3%
%Inh [2]: 9%
%Inh [3]: 22%
%Inh [4]: 0%
%Inh (JNK1): 0%
%Inh (JNK2): 0%
%Inh (JNK3): 0%
%Inh (KIT-autoinhibited): 11%

Nc1ncnc2[nH]c(-c3ccccc3)nc12 [AH5015]
%Inh (HUNK): 0%
%Inh (ICK): 0%
%Inh (IGF1R): 3%
%Inh (IKK-alpha): 42%
%Inh (IKK-beta): 55%
%Inh (IKK-epsilon): 0%
%Inh (INSRR): 19%
%Inh (INSR): 0%
%Inh (IRAK1): 0%
%Inh (IRAK3): 0%
%Inh (IRAK4): 52%
%Inh (ITK): 12%
%Inh [1]: 8%
%Inh [2]: 34%
%Inh [3]: 47%
%Inh [4]: 0%
%Inh (JNK1): 9%
%Inh (JNK2): 16%
%Inh (JNK3): 15%
%Inh (KIT-autoinhibited): 14%

CC(C)(C)c1ccc(C(=O)Nc2cn3cc(-c4cccnc4)ccc3n2)cc1
%Inh (HUNK): 0%
%Inh (ICK): 0%
%Inh (IGF1R): 0%
%Inh (IKK-alpha): 21%
%Inh (IKK-beta): 27%
%Inh (IKK-epsilon): 11%
%Inh (INSRR): 7%
%Inh (INSR): 0%
%Inh (IRAK1): 41%
%Inh (IRAK3): 30%
%Inh (IRAK4): 70%
%Inh (ITK): 24%
%Inh [1]: 0%
%Inh [2]: 45%
%Inh [3]: 6%
%Inh [4]: 2%
%Inh (JNK1): 24%
%Inh (JNK2): 0%
%Inh (JNK3): 5%
%Inh (KIT-autoinhibited): 0%

NC(=O)c1nnc2ccccc2c1N
%Inh (HUNK): 0%
%Inh (ICK): 13%
%Inh (IGF1R): 0%
%Inh (IKK-alpha): 27%
%Inh (IKK-beta): 35%
%Inh (IKK-epsilon): 0%
%Inh (INSRR): 12%
%Inh (INSR): 29%
%Inh (IRAK1): 54%
%Inh (IRAK3): 19%
%Inh (IRAK4): 33%
%Inh (ITK): 64%
%Inh [1]: 4%
%Inh [2]: 37%
%Inh [3]: 58%
%Inh [4]: 65%
%Inh (JNK1): 27%
%Inh (JNK2): 17%
%Inh (JNK3): 13%
%Inh (KIT-autoinhibited): 19%

Cn1ccc2ncnc(Oc3ccc(Nc4nc5ccccc5[nH]4)cc3)c21
%Inh (HUNK): 0%
%Inh (ICK): 0%
%Inh (IGF1R): 0%
%Inh (IKK-alpha): 0%
%Inh (IKK-beta): 0%
%Inh (IKK-epsilon): 0%
%Inh (INSRR): 17%
%Inh (INSR): 0%
%Inh (IRAK1): 0%
%Inh (IRAK3): 0%
%Inh (IRAK4): 0%
%Inh (ITK): 3%
%Inh [1]: 8%
%Inh [2]: 0%
%Inh [3]: 0%
%Inh [4]: 0%
%Inh (JNK1): 0%
%Inh (JNK2): 0%
%Inh (JNK3): 0%
%Inh (KIT-autoinhibited): 0%

O=C(Nc1n[nH]c2nc(-c3nccs3)c(Br)cc12)C1CCCC1 [SB-742609]
%Inh (HUNK): 0%
%Inh (ICK): 85%
%Inh (IGF1R): 21%
%Inh (IKK-alpha): 28%
%Inh (IKK-beta): 27%
%Inh (IKK-epsilon): 0%
%Inh (INSRR): 32%
%Inh (INSR): 9%
%Inh (IRAK1): 38%
%Inh (IRAK3): 0%
%Inh (IRAK4): 39%
%Inh (ITK): 24%
%Inh [1]: 16%
%Inh [2]: 0%
%Inh [3]: 23%
%Inh [4]: 0%
%Inh (JNK1): 38%
%Inh (JNK2): 27%
%Inh (JNK3): 17%
%Inh (KIT-autoinhibited): 16%

CCn1c(-c2ccccn2)nc2cnccc21 [SB-736398]
%Inh (HUNK): 7%
%Inh (ICK): 9%
%Inh (IGF1R): 19%
%Inh (IKK-alpha): 37%
%Inh (IKK-beta): 17%
%Inh (IKK-epsilon): 0%
%Inh (INSRR): 0%
%Inh (INSR): 0%
%Inh (IRAK1): 45%
%Inh (IRAK3): 100%
%Inh (IRAK4): 37%
%Inh (ITK): 0%
%Inh [1]: 0%
%Inh [2]: 0%
%Inh [3]: 17%
%Inh [4]: 0%
%Inh (JNK1): 24%
%Inh (JNK2): 19%
%Inh (JNK3): 8%
%Inh (KIT-autoinhibited): 0%

Cc1c(Cn2ccn3c(=O)cc(N4CCOCC4)nc23)cccc1C(F)(F)F [GSK2289044]
%Inh (HUNK): 29%
%Inh (ICK): 0%
%Inh (IGF1R): 0%
%Inh (IKK-alpha): 0%
%Inh (IKK-beta): 0%
%Inh (IKK-epsilon): 3%
%Inh (INSRR): 0%
%Inh (INSR): 0%
%Inh (IRAK1): 0%
%Inh (IRAK3): 4%
%Inh (IRAK4): 0%
%Inh (ITK): 5%
%Inh [1]: 83%
%Inh [2]: 0%
%Inh [3]: 0%
%Inh [4]: 0%
%Inh (JNK1): 3%
%Inh (JNK2): 6%
%Inh (JNK3): 3%
%Inh (KIT-autoinhibited): 0%

CS(=O)(=O)c1ccc(-c2c(-c3ncn[nH]3)sc(N3CCOCC3)c2C#N)cc1
%Inh (HUNK): 0%
%Inh (ICK): 0%
%Inh (IGF1R): 7%
%Inh (IKK-alpha): 36%
%Inh (IKK-beta): 29%
%Inh (IKK-epsilon): 24%
%Inh (INSRR): 15%
%Inh (INSR): 0%
%Inh (IRAK1): 0%
%Inh (IRAK3): 100%
%Inh (IRAK4): 0%
%Inh (ITK): 6%
%Inh [1]: 0%
%Inh [2]: 56%
%Inh [3]: 0%
%Inh [4]: 2%
%Inh (JNK1): 25%
%Inh (JNK2): 0%
%Inh (JNK3): 0%
%Inh (KIT-autoinhibited): 49%

COc1ccc(Nc2nccc(-c3cccc(NC(=O)c4cc5cc(F)ccc5[nH]4)c3)n2)cc1 [GSK1229782]
%Inh (HUNK): 8%
%Inh (ICK): 0%
%Inh (IGF1R): 17%
%Inh (IKK-alpha): 21%
%Inh (IKK-beta): 13%
%Inh (IKK-epsilon): 0%
%Inh (INSRR): 0%
%Inh (INSR): 0%
%Inh (IRAK1): 25%
%Inh (IRAK3): 42%
%Inh (IRAK4): 3%
%Inh (ITK): 23%
%Inh [1]: 34%
%Inh [2]: 0%
%Inh [3]: 10%
%Inh [4]: 0%
%Inh (JNK1): 28%
%Inh (JNK2): 34%
%Inh (JNK3): 15%
%Inh (KIT-autoinhibited): 0%
